Assay results: PubChem BioAssay (NCI)
Compounds without any hit were thinned out: in the full panel of roughly 83,000, 20% have a hit.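 Step 1: grow cells in 96-well plates. Step 2: add test compound at a single concentration. Step 3: incubate 48 h. Step 4: record percent growth.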 Active and inactive are the calls of the source. The calls were made as follows: active = growth percent below 10; inactive = the rest.

Legend:
Test in all cases: NCI-60 one-dose screen, 48 h (100 = growth as untreated, 0 = no growth, -100 = all killed)
SR leukemia = conditions: 10 µM unless noted
RPMI-8226 leukemia = conditions: 10 µM
OVCAR-8 ovarian = conditions: 10 µM unless noted
OVCAR-5 ovarian = conditions: 10 µM unless noted
OVCAR-4 ovarian = conditions: 10 µM unless noted
SK-OV-3 ovarian = conditions: 10 µM
IGROV1 ovarian = conditions: 10 µM unless noted
OVCAR-3 ovarian = conditions: 10 µM unless noted
HS 578T breast = conditions: 10 µM unless noted
NCI/ADR-RES ovarian = conditions: 10 µM unless noted
T-47D breast = conditions: 10 µM
SW-620 colon = conditions: 10 µM unless noted
MCF7 breast = conditions: 10 µM unless noted
HCT-116 colon = conditions: 10 µM unless noted
HCC-2998 colon = conditions: 10 µM unless noted
KM12 colon = conditions: 10 µM unless noted
BT-549 breast = conditions: 10 µM unless noted
MDA-MB-435 melanoma = conditions: 10 µM unless noted

Measured: growth

O=C1N/C(=C\c2ccccc2)c2ncccc21
inactive: SR leukemia 76.4% | RPMI-8226 leukemia 106% | OVCAR-8 ovarian 110% | OVCAR-5 ovarian 118% | OVCAR-4 ovarian 95.5% | SK-OV-3 ovarian 89.9% | IGROV1 ovarian 92.3% | OVCAR-3 ovarian 99.2% | HS 578T breast 120% | NCI/ADR-RES ovarian 103% | T-47D breast 79.5% | SW-620 colon 113% | MCF7 breast 80% | HCT-116 colon 101% | HCC-2998 colon 109% | KM12 colon 97.2%

CC1(C)CC(=O)C2=C(C1)Nc1cc3c(cc1C2c1ccc(F)cc1)OCO3 (configuration not stated)
inactive: SR leukemia 90.4% | RPMI-8226 leukemia 92.1% | OVCAR-8 ovarian 97% | OVCAR-5 ovarian 107% | OVCAR-4 ovarian 93.9% | SK-OV-3 ovarian 97.6% | IGROV1 ovarian 100% | OVCAR-3 ovarian 103% | HS 578T breast 88.3% | T-47D breast 85.3% | BT-549 breast 110% | MDA-MB-435 melanoma 102% | SW-620 colon 104% | MCF7 breast 90.6% | HCT-116 colon 96.7% | HCC-2998 colon 102% | KM12 colon 99.3%

CCCCNNC(=O)c1ccc(Br)cc1
inactive: SR leukemia 40.9% | RPMI-8226 leukemia 17.8% | OVCAR-8 ovarian 25.8% | OVCAR-5 ovarian 41.1% | OVCAR-4 ovarian 73.9% | SK-OV-3 ovarian 85% | IGROV1 ovarian 60.1% | OVCAR-3 ovarian 68.8% | HS 578T breast 56.8% | NCI/ADR-RES ovarian 23.5% | BT-549 breast 78.7% | SW-620 colon 32.6% | MCF7 breast 48% | HCT-116 colon 19.5% | HCC-2998 colon 61.4% | KM12 colon 78.1%

Cn1c2ccc(Cl)cc2c2nn(C(=O)c3ccccc3)c(=O)nc21
inactive: SR leukemia 93% | RPMI-8226 leukemia 106% | OVCAR-8 ovarian 101% | OVCAR-5 ovarian 99.5% | OVCAR-4 ovarian 114% | SK-OV-3 ovarian 114% | IGROV1 ovarian 110% | OVCAR-3 ovarian 111% | HS 578T breast 104% | NCI/ADR-RES ovarian 106% | BT-549 breast 122% | MDA-MB-435 melanoma 111% | SW-620 colon 99.3% | MCF7 breast 94.7% | HCT-116 colon 104% | HCC-2998 colon 111% | KM12 colon 106%

COc1ccc(-n2ncc3c2ccc2cc(S(=O)(=O)c4ccccc4)c(=O)n(C)c23)cc1
inactive: SR leukemia 86.1% | RPMI-8226 leukemia 85.4% | OVCAR-8 ovarian 65.4% | OVCAR-5 ovarian 98.4% | SK-OV-3 ovarian 83.5% | IGROV1 ovarian 109% | OVCAR-3 ovarian 91.1% | HS 578T breast 49.5% | T-47D breast 90.6% | BT-549 breast 67.8% | MDA-MB-435 melanoma 90.3% | SW-620 colon 97.5% | MCF7 breast 91% | HCT-116 colon 78.3% | HCC-2998 colon 102% | KM12 colon 88.8%
active: OVCAR-4 ovarian 6.65%

Cc1ccc(S(=O)(=O)N2CCc3ccc(O)c4c3C2CCc2ccccc2-4)cc1 (configuration not stated)
inactive: SR leukemia 76.5% | RPMI-8226 leukemia 95.8% | OVCAR-8 ovarian 98.8% | OVCAR-5 ovarian 110% | OVCAR-4 ovarian 106% | SK-OV-3 ovarian 101% | IGROV1 ovarian 113% | OVCAR-3 ovarian 99.1% | HS 578T breast 106% | NCI/ADR-RES ovarian 104% | T-47D breast 94% | MDA-MB-435 melanoma 97.7% | SW-620 colon 102% | MCF7 breast 103% | HCT-116 colon 108% | HCC-2998 colon 104% | KM12 colon 95.2%

CCC12CCC3c4ccc(O)cc4CCC3C1CC(O)C2O (configuration not stated)
inactive: SR leukemia 19.3% | RPMI-8226 leukemia 89% | OVCAR-8 ovarian 91.5% | OVCAR-5 ovarian 103% | OVCAR-4 ovarian 82.7% | SK-OV-3 ovarian 98.7% | IGROV1 ovarian 82.8% | OVCAR-3 ovarian 95.4% | HS 578T breast 76.8% | NCI/ADR-RES ovarian 47.1% | T-47D breast 93.9% | SW-620 colon 43% | MCF7 breast 75.5% | HCT-116 colon 64.6% | HCC-2998 colon 75.9% | KM12 colon 53.5%
active: MDA-MB-435 melanoma -2.42%

Cc1ccc(C(=O)Nc2ccccc2N)cc1
inactive: SR leukemia 68% | RPMI-8226 leukemia 15% | OVCAR-8 ovarian 59.5% | OVCAR-5 ovarian 51.1% | OVCAR-4 ovarian 99.5% | SK-OV-3 ovarian 92.9% | IGROV1 ovarian 70.1% | OVCAR-3 ovarian 90.8% | HS 578T breast 71.4% | NCI/ADR-RES ovarian 44.2% | BT-549 breast 61.5% | MDA-MB-435 melanoma 68.3% | SW-620 colon 60% | MCF7 breast 74.8% | HCT-116 colon 62.9% | HCC-2998 colon 77.1% | KM12 colon 87.4%

COc1c(O)c2c3c(c1OC)-c1ccccc1CC3N(S(=O)(=O)c1ccc(C)cc1)CC2 (configuration not stated)
active: SR leukemia 9.8% | OVCAR-3 ovarian -10.4%
inactive: RPMI-8226 leukemia 90.9% | OVCAR-8 ovarian 53.7% | OVCAR-5 ovarian 79.2% | OVCAR-4 ovarian 71.3% | SK-OV-3 ovarian 48.9% | IGROV1 ovarian 65.6% | HS 578T breast 63% | NCI/ADR-RES ovarian 40% | T-47D breast 62% | SW-620 colon 30% | MCF7 breast 20.2% | HCT-116 colon 38.6% | HCC-2998 colon 89.6% | KM12 colon 27.8%

COc1cc(/C=C/C(=O)C2=C(/C=C/c3ccc(O)c(OC)c3)NC(=O)NC2c2ccc(O)c(OC)c2)ccc1O (configuration not stated)
inactive: SR leukemia 79% | RPMI-8226 leukemia 76.2% | OVCAR-8 ovarian 86.3% | OVCAR-5 ovarian 94.2% | OVCAR-4 ovarian 93% | SK-OV-3 ovarian 116% | IGROV1 ovarian 113% | OVCAR-3 ovarian 104% | HS 578T breast 81% | T-47D breast 86.7% | BT-549 breast 93.4% | MDA-MB-435 melanoma 93.4% | SW-620 colon 94.2% | MCF7 breast 82.1% | HCT-116 colon 73.3% | HCC-2998 colon 119% | KM12 colon 101%

Cc1ccc(S(=O)(=O)N2CCc3ccc(O)c4c3C2Cc2ccc3c(c2-4)OCO3)cc1 (configuration not stated)
inactive: SR leukemia 14.8% | RPMI-8226 leukemia 27.4% | OVCAR-8 ovarian 31.1% | OVCAR-5 ovarian 45.8% | OVCAR-4 ovarian 45.6% | IGROV1 ovarian 41.6% | HS 578T breast 47.5% | T-47D breast 46% | SW-620 colon 37.2% | MCF7 breast 20.6% | HCT-116 colon 13% | KM12 colon 12.5%
active: SK-OV-3 ovarian 7.28% | OVCAR-3 ovarian -47.7% | NCI/ADR-RES ovarian 9.54% | HCC-2998 colon -25.8%

O=C1Nc2ccc(Cl)cc2/C1=N/N=C(c1ccccc1)c1ccccc1
inactive: SR leukemia 101% | RPMI-8226 leukemia 92.9% | OVCAR-8 ovarian 96% | OVCAR-5 ovarian 96.2% | OVCAR-4 ovarian 85.8% | IGROV1 ovarian 77.4% | OVCAR-3 ovarian 105% | HS 578T breast 97.3% | NCI/ADR-RES ovarian 98% | BT-549 breast 100% | MDA-MB-435 melanoma 99.8% | SW-620 colon 94.1% | MCF7 breast 100% | HCT-116 colon 97.9% | HCC-2998 colon 102% | KM12 colon 93.4%

COc1cc(/C=N/NC(=O)c2cnn3c2NC(c2ccccc2)C3)cc(OC)c1OC (configuration not stated)
inactive: SR leukemia 47.6% | RPMI-8226 leukemia 96.7% | OVCAR-8 ovarian 90.7% | OVCAR-5 ovarian 87.2% | OVCAR-4 ovarian 82.5% | IGROV1 ovarian 54.7% | OVCAR-3 ovarian 10.4% | HS 578T breast 65.2% | NCI/ADR-RES ovarian 82.9% | BT-549 breast 60.2% | SW-620 colon 32.8% | MCF7 breast 34.9% | HCT-116 colon 35% | HCC-2998 colon 91.2% | KM12 colon 30.6%
active: MDA-MB-435 melanoma -15.9%

Cc1ccc(S(=O)(=O)N2CCc3ccc(O)c4c3C2Cc2cc(Cl)ccc2-4)cc1 (configuration not stated)
inactive: SR leukemia 18.9% | RPMI-8226 leukemia 93.8% | OVCAR-8 ovarian 75.4% | OVCAR-5 ovarian 99% | OVCAR-4 ovarian 70.3% | SK-OV-3 ovarian 70% | IGROV1 ovarian 57.6% | NCI/ADR-RES ovarian 42.6% | T-47D breast 65.4% | SW-620 colon 33.1% | MCF7 breast 23.3% | HCT-116 colon 70.9% | KM12 colon 30.8%
active: OVCAR-3 ovarian -3.87% | MDA-MB-435 melanoma 8.9%

CCN(c1ccc(C(=O)N2CCN(c3ccccc3)CC2)cc1)S(C)(=O)=O
inactive: SR leukemia 90.2% | RPMI-8226 leukemia 102% | OVCAR-8 ovarian 103% | OVCAR-5 ovarian 109% | OVCAR-4 ovarian 107% | SK-OV-3 ovarian 106% | IGROV1 ovarian 107% | OVCAR-3 ovarian 106% | T-47D breast 93.2% | BT-549 breast 108% | MDA-MB-435 melanoma 106% | SW-620 colon 108% | MCF7 breast 95.9% | HCT-116 colon 101% | HCC-2998 colon 102% | KM12 colon 101%

COc1cccc2c(=O)c3c(sc12)c(NCCN(C)C)nc1ccccc13
active: SR leukemia -21.2% | RPMI-8226 leukemia -20.1% | OVCAR-4 ovarian -14.4% | MDA-MB-435 melanoma -87.1% | SW-620 colon -69.5% | MCF7 breast 0.0828% | KM12 colon -76.7%
inactive: OVCAR-8 ovarian 25.2% | OVCAR-5 ovarian 40.8% | IGROV1 ovarian 21% | OVCAR-3 ovarian 24.9% | HS 578T breast 13.6% | NCI/ADR-RES ovarian 29.4% | T-47D breast 61.3% | BT-549 breast 61.3% | HCT-116 colon 11% | HCC-2998 colon 12.2%

COc1ccc(/C=C2\Oc3cc(C)c(Cl)cc3C2=O)cc1OC
inactive: SR leukemia 73.2% | RPMI-8226 leukemia 89.9% | OVCAR-8 ovarian 102% | OVCAR-5 ovarian 98.3% | OVCAR-4 ovarian 82.3% | IGROV1 ovarian 103% | OVCAR-3 ovarian 108% | HS 578T breast 109% | NCI/ADR-RES ovarian 107% | BT-549 breast 89.1% | MDA-MB-435 melanoma 96.6% | SW-620 colon 104% | MCF7 breast 83.1% | HCT-116 colon 84.6% | HCC-2998 colon 116% | KM12 colon 100%

Oc1ccc2ccccc2c1C1NN=C(c2ccccc2)S1 (configuration not stated)
active: SR leukemia 2.39%
inactive: RPMI-8226 leukemia 19.6% | OVCAR-8 ovarian 15.6% | OVCAR-5 ovarian 43.2% | OVCAR-4 ovarian 22.3% | SK-OV-3 ovarian 15.4% | OVCAR-3 ovarian 35.1% | HS 578T breast 57.7% | NCI/ADR-RES ovarian 19.5% | T-47D breast 20.7% | BT-549 breast 19.5% | MDA-MB-435 melanoma 29.4% | SW-620 colon 40.4% | MCF7 breast 17.2% | HCT-116 colon 16% | KM12 colon 23.3%

CCN1CCN(c2nc3ccccc3c3c(=O)c4cc(F)ccc4sc23)CC1
active: SR leukemia 0.85%
inactive: RPMI-8226 leukemia 65.5% | OVCAR-8 ovarian 71% | OVCAR-5 ovarian 79.8% | OVCAR-4 ovarian 63% | IGROV1 ovarian 57% | OVCAR-3 ovarian 71% | HS 578T breast 62.1% | NCI/ADR-RES ovarian 78.3% | T-47D breast 65.1% | BT-549 breast 85.7% | MDA-MB-435 melanoma 10.2% | SW-620 colon 37.2% | MCF7 breast 65.1% | HCT-116 colon 54.8% | HCC-2998 colon 64.9% | KM12 colon 48.5%
